# Compounds with a hit are over-represented: about 2.3% of the library has one in this group of screens.
# FUS suppressor = FUS proteinopathy suppression in yeast; S. cerevisiae FUS-expressing, growth rescue, OD600, 24 h; Potency, µM (highest dose often 76.6 µM), usual class: activators; 390,000 compounds, 0.24% hits; AID 1347120;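 further: plate controls were DMSO vehicle for no effect and reference control for full effect; nearly all actives have a fitted effect of over 55% in size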
#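 Compound concentration series was pinned onto galactose-induced FUS-expressing yeast seeded at OD 0.005. Plates sat 24hr at 30C; absorbance at 600 nm gave growth. DMSO served as background control.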
# Chronic BCR inh = blocks chronic active B-cell receptor signaling | ABC-DLBCL IkBa-CBG/CBR reporter, luminescence ratio, 4 h | Potency, µM (highest dose often 46.1 µM), for inactives: at the top dose activity change, negative = inhibition, actives largely listed as inhibitors | 340,000 compounds, 0.05% hits; active means well fitted inhibition curve with a large enough effect in the signal ratio, with a control signal flat, not every such curve was filed as active; inconclusive means small, poorly fitted or top-dose-only effect, or effect the other way, or a change in a side signal; the % refers to the signal ratio;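 further: plate controls were basal doxycycline-induced cells for no effect and cells given 10 µM MG132 for full effect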
#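 TMD8 ABC-DLBCL cells carrying doxycycline-inducible green luciferase fused to IkappaBalpha plus unfused red luciferase were exposed to compounds (up to 46 uM) for 4 hrs at 37C. Activity came from the overlap-corrected green/red luminescence ratio.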
# aSyn yeast inh = inhibitors of alpha-synuclein toxicity in yeast. Potency, µM (highest dose often 46.1 µM), without a hit: at the highest dose growth rescue (activation), most hits filed as activators. 370,000 compounds, 0.14% hits. Yeast expressing alpha-synuclein, growth rescue, BacTiter-Glo, 24 h; further: % of control where 0% means no effect; nearly all actives have a fitted effect of over 65% in size
#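 Galactose-induced alpha-syn yeast (OD600=0.02, raffinose-pregrown) + pinned cpd, 24 hr, 30 deg C; growth by BacTiter-Glo luminescence. Growth restoration scores as activation.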
# uPA generation = inhibitors of cell surface uPA generation; cell surface uPA generation assay, qHTS; Potency, µM (titrated, usually from 38.3 µM), for the others: at the highest dose activity change, negative = inhibition, most hits filed as inhibitors; 330,000 compounds, 0.31% hits; AID 540303; active means well fitted inhibition curve with a large enough effect; inconclusive means small, poorly fitted or top-dose-only effect; inactive means no such curve, though single readings can be large or run the other way; tested in mouse RAW 264.7 cells; further: on the % scale 0 is the no-effect control and ±100 the full control effect; nearly all actives have a fitted effect of over 55% in size
# TDP-43 yeast inh = rescues yeast growth from TDP-43 toxicity; TDP-43 expressing yeast growth rescue, BacTiter-Glo, 24 h; Potency, µM (top dose mostly 46.1 µM), for inactives: top-dose growth rescue (activation), actives largely listed as activators; 410,000 compounds, 1.8% hits; AID 652104; further: % of control where 0% means no effect; nearly all actives have a fitted effect of over 50% in size
#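 Yeast cells expressing TDP-43 under galactose induction are exposed to compounds for 24 hr at 30 deg C. BacTiter-Glo luminescence measures growth, so protective compounds score as activators.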
# Abeta rescue = A-beta toxicity reversal in yeast; yeast expressing A-beta42, growth rescue, OD600, 48 h; response scale: 0% DMSO, 100% iron-clioquinol control; Potency, µM (doses to about 46.1 µM), actives largely listed as activators; 410,000 compounds, 0.063% hits; further: nearly all actives have a fitted effect of over 55% in size
#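 Yeast A-beta toxicity model in growth medium with pinned compounds, 48 h at 30 C; growth read as absorbance at 600 nm. Normalized to FeCl3/clioquinol equimolar mix (positive) and DMSO (negative).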
# An asterisk follows results filed as active; i = inactive; ? = inconclusive; . = not tested or not shown; [ ] = dose if it differs, or a comment. Unless noted, the call rests on the fitted dose curve; in most records, active means well fitted curve in the direction sought with a large enough effect; inconclusive means small, poorly fitted or top-dose-only effect, or another doubt; inactive means no such curve, though single readings can be large; an effect the other way counts as inactive or inconclusive. Potency means the concentration at half of the fitted maximal effect.
SMILES,FUS suppressor,Chronic BCR inh,aSyn yeast inh,uPA generation,TDP-43 yeast inh,Abeta rescue
CC(C)c1nnc(NC(=O)c2nc(SCc3ccc(F)cc3)ncc2Cl)s1,8.91µM*,.,.,.,11.6%,i
O=C1CNC(=S)N1Cc1ccc(Cl)cc1,i,-2.3%,10.8%,1.2%,-0.6%,i
Cc1ccc(C2CC(c3cccs3)=NN2C(=O)CSC2=NN3CCCC(=O)N=C3S2)cc1 (stereo unspecified),?,7.0%,5.1%,3.9%,19.2%,i
CC(=O)c1ccc(S(=O)(=O)N2CCNCC2)cc1,i,2.1%,0.1%,2.7%,0.0%,i
Cc1cccc(-n2c(SCC(=O)c3ccccc3)nnc2-c2ccc(Br)cc2)c1,i,8.4%,.,.,5.4%,i
CC(=O)c1sc(NC(=O)c2ccc(Br)o2)nc1C,i,?,-1.8%,?,11.2µM*,i
COC(=O)C[C@H]1C=C[C@H](NC(=O)Cc2ccccc2)[C@@H](CO)O1,i,.,3.55µM*,.,20.9%,i
CCCC[C@]12Cc3c(ccc4ccccc34)C(O1)C1=C(O2)C(=O)c2ccccc2C1=O,.,-0.3%[9.22 µM],.,.,.,.
O=C(Cn1ncc(Cl)c(Cl)c1=O)N1CCN(Cc2ccccc2)CC1,i,?,-1.8%,11.2µM*,-0.9%,i
COc1ccc(/C=C/CN2CCN(Cc3ccccc3)C(CCO)C2)cc1 (stereo unspecified),i,-6.6%,-0.8%,-0.1%,-6.2%,i
O=C(COc1ccccc1)Nc1sc2c(c1C(=O)Nc1ccccc1)CCCCC2,i,.,.,.,7.1%,i
CC(C)(C)OC(=O)NCCCC[C@H](NC(=O)c1[nH]cnc1C(=O)Nc1ccccc1)C(=O)OC(C)(C)C,?,1.0%,-6.1%,?,3.4%,i
NC(Cc1ccc(C(F)(F)F)cc1)c1csc(NC(=O)NCCc2ccccc2)n1 (stereo unspecified),22.4µM*,.,-36.5%,.,0.0%,i
O=C(Nc1ccccc1Cl)C1CCCN(c2ncnc3c2nc2n3CCCCC2)C1 (stereo unspecified),i,-22.1%,4.3%,-1.7%,14.1µM*,i
Cc1ccc(-c2nc(C(=O)NCC3CCCO3)cc3c2[nH]c2ccccc23)cc1 (stereo unspecified),i,?,?,?,25.1µM*,i
Cc1cc(C)c2ccc(/C=N/O)nc2c1O,i,?,12.6µM*,14.2%,21.0%,?
COC(=O)Cc1ccc(NC(=S)NCc2cccc(OC)c2)cc1,i,0.6%,7.0%,4.0%,12.9%[9.22 µM],i
Cc1cccc(N(Cc2cc(=O)[nH]c3ccccc23)C(=O)CCl)c1,i,?,-3.5%,7.08µM*,-10.9%,i
O=S(=O)(c1cccs1)N1CCN(S(=O)(=O)c2cccs2)CC1,i,?,-1.1%,2.8%,5.5%,i
COc1ccc([C@H]2CC(=O)C=C(c3cccc(C(C)C)c3)C2)cc1,i,5.8%,-3.9%,11.9%,12.2%,i
COc1ccc(OCc2cc(=O)c3ccc4c(c3o2)C=CC(C)(C)O4)cc1OC,i,-15.4%,-3.4%,-1.6%,35.5µM*,i
COc1ccc(-c2ccc(CCC(=O)O)n2NC(N)=O)cc1,i,?,-1.9%,5.2%,-4.0%,i
Cc1cccc(N2CCN(C(=O)c3ccc(CS(=O)Cc4ccc(Cl)cc4)o3)CC2)c1C (stereo unspecified),?,?,?,-6.5%,6.4%,i
O=C(N/N=C/c1cccc([N+](=O)[O-])c1O)c1cccs1,.,?,7.94µM*,-9.0%,27.5%,i
COC(=O)c1[nH]c2cc(OC)c(OC)cc2c1/C=N/Nc1ccccc1,i,-0.6%,8.2%,-7.6%,22.3%,i
COCCCNc1ccn2nc(-c3ccc(Cl)cc3)cc2n1,i,.,-14.1%,.,11.2µM*,i
Cc1ccc2c(c1)C(Cc1ccccc1F)C(=O)N2 (stereo unspecified),i,.,.,.,24.5%,?
